# Measurements as given in the supplement of paper PMC6555819.
# Test system: PPARg DBDmut:RXRa IVT, anti-PPARg (DBD mutation: PPARg1 K132A/R137A, NR concentration 270 nM, RXRa partner concentration 90 nM)
# Test: PBM binding z-score (relative to random genomic background probes); higher = stronger binding; sequences stand for … in GC…GCGATTGACAGCGTAGAATGAAGG
# Method in brief: (§1)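 Binding buffer was PBS pH 7.4 with 2% milk, 0.02% Triton X-100, 1 mM DTT, 0.2 mg/mL BSA and 0.4 mg/ml salmon testes DNA. In it, ligand-free nuclear receptor dimers were incubated 1 h on custom Agilent 4×180K protein-binding microarrays carrying double-stranded probes. Antibodies against each partner (one per run) detected binding, and z-scores were calculated against random background probes after regression normalization of scanned fluorescence.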
row,Sequence,PBM binding z-score
1,CCTACTGGGCCATTCAGAGGTCATTTATCATATG,1.61
2,CCGAGTAGCTTATGGGGCATTCAGGCAACGGTGA,-1.42
3,CCTACTGGGCCATTTAGAGGTCATTGATCATATG,0.156
4,CGAACGAGGGCATGAGTTGGTAGCAAATGCCGAT,0.738
5,TATACAGGTTCAAAGGCCAGAGTACGAATGTCGA,0.672
6,CCGACTCGGGCAAGGTTACCATAACGCACAGCCA,-0.901
7,CCTACCGGGCCACGAAAGGTCATTGATTCAGTGA,-0.376
8,TGAATGAGGTTAAAGATCAGAGAACGTGGCGTCG,1.38
9,TCCGCTAGGTCAACGATGGTCAGCTAATCTGCTA,-0.291
10,GCGACTGGGGCAAAGCAGGTTACCAAAAGGTTGG,-0.303
11,CCTACTGGGCCATCAGGTAATTGATATCAACGTT,-0.379
12,TCATATAAGTAAATGCTAGGTGAAAGTCCGATCT,0.642
13,CCGAGTAGGTTATGGGGCACTCAGGCAACGGTGA,-0.555
14,TCTTGTAGATCATTAGAGGTTAAGAAAGTGCGCT,0.756
15,ATATGTAGGTTAAGGGTCATTGAGGTTGGTTCGC,2.89
16,ACTAGCAGGCCAAGGGGCACTCAAGATTAGTCCG,0.105
17,TAGCCGAGGTCAGATCGGGCCAGTATACGCTATA,0.311
18,GCGACAGGGGCAAAGCAGGTTACCATAAGGTTGG,-0.131
19,CCTTACGGGTCACTGATAGGTTATAGCATTTGGA,1.18
20,CCTACTGGGCCCCGAAAGGTCATTGATTCAGTGA,-1.53

row,Sequence,PBM binding z-score
1,ACTATTAGTTGACATAGGGCAACCGATACGACGC,1.27
2,CTTGCTAGGTCATGGTCAGCTAATCTACAGTATG,0.897
3,TCTTGTAGATCAAACGTTAAGAAAGCCGAAGCCT,0.781
4,GATACAGGGTCAGCTAGATGCCAGAGTATGGAAA,0.251
5,CGTACAGGGTCAGCTAGGCCAGAGTAGGGACGGC,0.166
6,ATCGAAAGGTCGAGGTGAGTCTAGAGAAAGGGAA,0.697
7,TATAGTTGGTCACGGAGGTCACACACGACGGGTA,1.35
8,CGAACGAGGGCATGAGTTGATAGTAAATGCCGAT,-0.123
9,CCTACTGAGCCAAGGTCATTGATCAGTCAAAGCA,-0.559
10,ATCTCTTGGTAAAGATAGTTCAGTGAATGCAAAT,0.845
11,TCTATTAGTTGAGTAGGGCAACCGAAACAGCGGA,0.301
12,TCATATAGGTAATACTGGTGAAAGTCGGCATCTA,1.36
13,GGAAAGAGGGCATTCGAGTTGATAGCATGGCGAT,0.272
14,TCTTGTATATCAATAGAGGTTAAGAAAGTGCGCT,0.574
15,TCTCGGAGGACAAGAAAGGTCAGAGCTCGACATC,-0.439
16,CCTATTAGTTGACTATAAGGGCAACCGAAGCTCG,0.358
17,AGAACGAGGGCACGCTGAGTTGATAGGAGAGTAG,0.653
18,ACTATTAGTTGAGACGAGGGAAACCGATAGGTTG,0.706
19,GGAACGAGGGCAAGTTGAGAGCAGAGTTTGATGG,0.19
20,CGTCAAAGTTCAATTAAGGTAACGTAAAGCACGC,1.09

# Test system: PPARg DBDmut IVT, anti-PPARg (DBD mutation: PPARg1 K132A/R137A, NR concentration 270 nM)
# Test: as above
# Method in brief: as §1
row,Sequence,PBM binding z-score
1,CCTACTGGGCCATTCAGAGGTCATTTATCATATG,0.342
2,CCGAGTAGCTTATGGGGCATTCAGGCAACGGTGA,-1.07
3,CCTACTGGGCCATTTAGAGGTCATTGATCATATG,0.0335
4,CGAACGAGGGCATGAGTTGGTAGCAAATGCCGAT,-0.612
5,TATACAGGTTCAAAGGCCAGAGTACGAATGTCGA,0.97
6,CCGACTCGGGCAAGGTTACCATAACGCACAGCCA,-1.26
7,CCTACCGGGCCACGAAAGGTCATTGATTCAGTGA,-1.2
8,TGAATGAGGTTAAAGATCAGAGAACGTGGCGTCG,0.333
9,TCCGCTAGGTCAACGATGGTCAGCTAATCTGCTA,-0.242
10,GCGACTGGGGCAAAGCAGGTTACCAAAAGGTTGG,-0.695
11,CCTACTGGGCCATCAGGTAATTGATATCAACGTT,0.313
12,TCATATAAGTAAATGCTAGGTGAAAGTCCGATCT,0.691
13,CCGAGTAGGTTATGGGGCACTCAGGCAACGGTGA,-0.9
14,TCTTGTAGATCATTAGAGGTTAAGAAAGTGCGCT,0.793
15,ATATGTAGGTTAAGGGTCATTGAGGTTGGTTCGC,2.08
16,ACTAGCAGGCCAAGGGGCACTCAAGATTAGTCCG,-0.646
17,TAGCCGAGGTCAGATCGGGCCAGTATACGCTATA,-0.734
18,GCGACAGGGGCAAAGCAGGTTACCATAAGGTTGG,-0.736
19,CCTTACGGGTCACTGATAGGTTATAGCATTTGGA,0.0564
20,CCTACTGGGCCCCGAAAGGTCATTGATTCAGTGA,-0.961

row,Sequence,PBM binding z-score
1,ACTATTAGTTGACATAGGGCAACCGATACGACGC,1.22
2,CTTGCTAGGTCATGGTCAGCTAATCTACAGTATG,0.605
3,TCTTGTAGATCAAACGTTAAGAAAGCCGAAGCCT,0.516
4,GATACAGGGTCAGCTAGATGCCAGAGTATGGAAA,0.266
5,CGTACAGGGTCAGCTAGGCCAGAGTAGGGACGGC,-0.287
6,ATCGAAAGGTCGAGGTGAGTCTAGAGAAAGGGAA,0.961
7,TATAGTTGGTCACGGAGGTCACACACGACGGGTA,2.08
8,CGAACGAGGGCATGAGTTGATAGTAAATGCCGAT,0.201
9,CCTACTGAGCCAAGGTCATTGATCAGTCAAAGCA,-0.729
10,ATCTCTTGGTAAAGATAGTTCAGTGAATGCAAAT,1.88
11,TCTATTAGTTGAGTAGGGCAACCGAAACAGCGGA,0.883
12,TCATATAGGTAATACTGGTGAAAGTCGGCATCTA,0.717
13,GGAAAGAGGGCATTCGAGTTGATAGCATGGCGAT,0.297
14,TCTTGTATATCAATAGAGGTTAAGAAAGTGCGCT,1.14
15,TCTCGGAGGACAAGAAAGGTCAGAGCTCGACATC,-0.79
16,CCTATTAGTTGACTATAAGGGCAACCGAAGCTCG,0.398
17,AGAACGAGGGCACGCTGAGTTGATAGGAGAGTAG,0.276
18,ACTATTAGTTGAGACGAGGGAAACCGATAGGTTG,0.394
19,GGAACGAGGGCAAGTTGAGAGCAGAGTTTGATGG,-0.541
20,CGTCAAAGTTCAATTAAGGTAACGTAAAGCACGC,1.89
